Test results as given in the supplement of paper PMC11001985.
A number with no mark means an inactive call.

The targets below were run with C#CCNC(=O)CCSSCCC(=O)NCCc1ccc(C=O)c(C=O)c1 (assay: lysine labeling ratio R10:1 (500 µM / 50 µM probe), SILAC-ABPP in living cells; higher = lower intrinsic lysine reactivity toward the probe, active = 2 or less). Settings: HeLa; probe concentrations 500 vs 50 µM.
In short: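 SILAC light and heavy living HeLa cells in PBS at room temperature were labelled with 50 µM or 500 µM of an alkyne-tagged, disulfide-linked lysine probe, with forward and reverse label swaps. Mixed lysates were clicked to biotin-azide, trypsin-digested, captured on neutravidin, DTT-released, alkylated and analysed by LC-MS/MS on a TIMS-TOF Pro. R is the filtered median high-probe/low-probe MS1 peptide ratio per lysine, then the median across forward and reverse replicates. Ratios are capped at 20.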

UniProt P05556, sequence (P05556 whole entry): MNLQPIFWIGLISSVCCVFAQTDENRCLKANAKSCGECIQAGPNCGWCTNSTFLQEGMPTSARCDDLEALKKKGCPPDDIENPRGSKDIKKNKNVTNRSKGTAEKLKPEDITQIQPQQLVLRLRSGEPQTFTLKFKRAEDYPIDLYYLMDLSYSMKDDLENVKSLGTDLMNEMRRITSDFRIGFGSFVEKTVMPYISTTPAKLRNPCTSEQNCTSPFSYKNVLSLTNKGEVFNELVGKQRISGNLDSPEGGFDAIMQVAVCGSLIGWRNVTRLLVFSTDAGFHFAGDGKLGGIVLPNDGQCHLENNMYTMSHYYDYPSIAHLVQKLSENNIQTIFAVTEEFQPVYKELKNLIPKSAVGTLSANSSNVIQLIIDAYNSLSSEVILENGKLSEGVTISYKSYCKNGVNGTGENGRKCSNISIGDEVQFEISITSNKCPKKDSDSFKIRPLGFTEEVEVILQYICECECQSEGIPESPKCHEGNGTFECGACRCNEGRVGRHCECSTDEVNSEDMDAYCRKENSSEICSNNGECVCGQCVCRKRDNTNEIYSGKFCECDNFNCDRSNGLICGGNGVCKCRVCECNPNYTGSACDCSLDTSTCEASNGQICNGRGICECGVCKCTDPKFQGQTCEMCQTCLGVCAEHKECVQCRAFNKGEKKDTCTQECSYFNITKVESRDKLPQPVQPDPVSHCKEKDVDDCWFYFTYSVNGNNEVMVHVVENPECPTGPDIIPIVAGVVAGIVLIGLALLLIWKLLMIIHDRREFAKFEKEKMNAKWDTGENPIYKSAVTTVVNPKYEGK
UniProt P35579, sequence (P35579 whole entry): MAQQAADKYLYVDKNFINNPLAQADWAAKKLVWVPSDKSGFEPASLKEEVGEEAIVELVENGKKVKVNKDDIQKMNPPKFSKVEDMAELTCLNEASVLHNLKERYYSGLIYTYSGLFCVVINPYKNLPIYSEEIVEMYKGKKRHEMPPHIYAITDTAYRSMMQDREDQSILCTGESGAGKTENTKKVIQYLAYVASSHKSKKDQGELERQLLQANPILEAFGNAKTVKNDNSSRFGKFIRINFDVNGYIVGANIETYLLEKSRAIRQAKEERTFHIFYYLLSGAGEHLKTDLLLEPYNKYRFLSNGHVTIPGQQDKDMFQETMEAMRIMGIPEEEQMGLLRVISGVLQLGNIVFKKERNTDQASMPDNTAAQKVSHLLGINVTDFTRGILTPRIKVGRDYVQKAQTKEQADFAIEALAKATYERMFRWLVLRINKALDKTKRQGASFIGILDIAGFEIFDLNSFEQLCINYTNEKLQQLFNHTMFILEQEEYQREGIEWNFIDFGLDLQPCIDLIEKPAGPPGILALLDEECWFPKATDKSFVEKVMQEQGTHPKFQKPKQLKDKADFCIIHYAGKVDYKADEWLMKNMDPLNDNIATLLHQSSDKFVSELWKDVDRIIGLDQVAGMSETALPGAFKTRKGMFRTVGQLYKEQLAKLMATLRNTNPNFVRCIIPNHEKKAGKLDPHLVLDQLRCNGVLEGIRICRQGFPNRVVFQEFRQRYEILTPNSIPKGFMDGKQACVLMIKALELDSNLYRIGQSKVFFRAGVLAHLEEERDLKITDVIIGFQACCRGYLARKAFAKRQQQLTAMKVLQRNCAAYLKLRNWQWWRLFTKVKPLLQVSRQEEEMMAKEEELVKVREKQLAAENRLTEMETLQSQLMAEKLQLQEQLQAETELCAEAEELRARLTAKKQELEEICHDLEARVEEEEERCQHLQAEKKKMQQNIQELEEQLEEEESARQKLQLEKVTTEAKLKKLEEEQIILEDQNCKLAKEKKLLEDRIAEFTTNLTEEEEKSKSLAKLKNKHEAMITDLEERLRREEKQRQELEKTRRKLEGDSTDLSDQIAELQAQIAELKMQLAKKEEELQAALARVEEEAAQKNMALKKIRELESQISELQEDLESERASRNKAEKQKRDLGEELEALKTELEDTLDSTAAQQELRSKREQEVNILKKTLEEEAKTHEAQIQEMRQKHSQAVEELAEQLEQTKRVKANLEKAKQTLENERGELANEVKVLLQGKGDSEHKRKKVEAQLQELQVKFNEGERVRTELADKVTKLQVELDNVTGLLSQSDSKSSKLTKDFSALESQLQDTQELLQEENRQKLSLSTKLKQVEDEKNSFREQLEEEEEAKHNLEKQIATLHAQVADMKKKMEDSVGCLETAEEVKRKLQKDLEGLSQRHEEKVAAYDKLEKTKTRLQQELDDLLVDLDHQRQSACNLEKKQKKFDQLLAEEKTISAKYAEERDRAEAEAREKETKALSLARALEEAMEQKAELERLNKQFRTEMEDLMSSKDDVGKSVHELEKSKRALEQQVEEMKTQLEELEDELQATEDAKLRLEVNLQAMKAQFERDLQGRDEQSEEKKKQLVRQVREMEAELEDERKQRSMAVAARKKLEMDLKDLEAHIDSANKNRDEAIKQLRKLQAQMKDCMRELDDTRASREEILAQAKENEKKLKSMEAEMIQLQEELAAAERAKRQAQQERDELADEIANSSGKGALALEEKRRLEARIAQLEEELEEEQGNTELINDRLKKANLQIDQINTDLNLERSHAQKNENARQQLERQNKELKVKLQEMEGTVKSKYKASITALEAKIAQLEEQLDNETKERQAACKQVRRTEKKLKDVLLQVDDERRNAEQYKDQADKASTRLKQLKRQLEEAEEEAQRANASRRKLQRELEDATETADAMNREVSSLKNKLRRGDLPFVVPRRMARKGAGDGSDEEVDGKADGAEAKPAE
UniProt Q9NQC3, sequence (Q9NQC3 whole entry): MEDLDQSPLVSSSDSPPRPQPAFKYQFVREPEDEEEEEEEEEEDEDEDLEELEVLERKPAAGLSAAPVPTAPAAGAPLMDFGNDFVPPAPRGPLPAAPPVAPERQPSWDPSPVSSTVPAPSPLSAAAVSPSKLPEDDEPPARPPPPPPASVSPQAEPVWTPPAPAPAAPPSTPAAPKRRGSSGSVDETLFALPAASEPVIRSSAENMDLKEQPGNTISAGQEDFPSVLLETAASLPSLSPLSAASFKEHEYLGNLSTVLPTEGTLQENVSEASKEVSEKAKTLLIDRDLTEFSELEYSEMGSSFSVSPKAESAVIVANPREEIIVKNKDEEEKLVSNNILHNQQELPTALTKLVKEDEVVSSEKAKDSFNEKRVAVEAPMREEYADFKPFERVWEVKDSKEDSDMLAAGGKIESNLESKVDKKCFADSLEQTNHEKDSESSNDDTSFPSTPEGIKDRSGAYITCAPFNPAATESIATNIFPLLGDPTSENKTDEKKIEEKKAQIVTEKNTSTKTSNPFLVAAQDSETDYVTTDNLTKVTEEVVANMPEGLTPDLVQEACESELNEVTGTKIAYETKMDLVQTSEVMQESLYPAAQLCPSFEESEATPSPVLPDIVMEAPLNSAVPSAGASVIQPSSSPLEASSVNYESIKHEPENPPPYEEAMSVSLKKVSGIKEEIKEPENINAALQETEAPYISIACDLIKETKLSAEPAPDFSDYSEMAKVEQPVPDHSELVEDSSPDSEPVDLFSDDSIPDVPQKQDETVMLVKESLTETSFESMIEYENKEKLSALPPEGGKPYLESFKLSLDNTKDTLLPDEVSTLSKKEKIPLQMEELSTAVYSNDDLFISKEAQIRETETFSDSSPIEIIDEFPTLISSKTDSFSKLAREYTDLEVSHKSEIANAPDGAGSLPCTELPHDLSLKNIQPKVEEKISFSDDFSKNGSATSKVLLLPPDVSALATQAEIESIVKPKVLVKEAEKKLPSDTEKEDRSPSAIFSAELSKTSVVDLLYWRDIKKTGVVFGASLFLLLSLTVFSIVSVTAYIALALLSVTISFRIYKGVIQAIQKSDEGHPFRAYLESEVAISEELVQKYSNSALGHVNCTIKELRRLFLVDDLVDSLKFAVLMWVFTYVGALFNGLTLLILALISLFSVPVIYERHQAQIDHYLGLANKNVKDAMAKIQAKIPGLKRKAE
UniProt Q9UBI6, sequence (Q9UBI6 whole entry): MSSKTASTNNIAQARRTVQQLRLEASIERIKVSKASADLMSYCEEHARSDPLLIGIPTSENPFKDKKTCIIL
UniProt P42892, sequence (P42892 whole entry): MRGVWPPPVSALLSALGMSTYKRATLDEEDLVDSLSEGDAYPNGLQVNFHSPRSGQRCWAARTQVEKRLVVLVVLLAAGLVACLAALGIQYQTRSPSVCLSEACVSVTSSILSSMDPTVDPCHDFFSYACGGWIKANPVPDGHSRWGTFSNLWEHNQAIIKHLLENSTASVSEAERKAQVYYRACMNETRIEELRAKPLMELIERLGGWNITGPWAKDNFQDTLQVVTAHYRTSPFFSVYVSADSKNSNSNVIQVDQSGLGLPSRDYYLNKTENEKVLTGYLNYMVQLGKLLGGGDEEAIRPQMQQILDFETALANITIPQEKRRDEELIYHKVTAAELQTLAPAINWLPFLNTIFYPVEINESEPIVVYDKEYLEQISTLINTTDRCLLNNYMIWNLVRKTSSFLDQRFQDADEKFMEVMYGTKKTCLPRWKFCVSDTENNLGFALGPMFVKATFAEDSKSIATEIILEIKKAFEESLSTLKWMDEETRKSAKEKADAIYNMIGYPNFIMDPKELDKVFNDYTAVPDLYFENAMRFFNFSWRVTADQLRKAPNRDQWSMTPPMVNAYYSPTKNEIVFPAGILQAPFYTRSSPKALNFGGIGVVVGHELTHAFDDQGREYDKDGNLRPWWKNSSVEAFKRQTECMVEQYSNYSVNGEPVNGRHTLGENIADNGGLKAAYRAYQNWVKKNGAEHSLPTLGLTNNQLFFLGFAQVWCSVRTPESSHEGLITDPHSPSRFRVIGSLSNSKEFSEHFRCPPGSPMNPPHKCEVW
UniProt P62316, sequence (P62316 whole entry): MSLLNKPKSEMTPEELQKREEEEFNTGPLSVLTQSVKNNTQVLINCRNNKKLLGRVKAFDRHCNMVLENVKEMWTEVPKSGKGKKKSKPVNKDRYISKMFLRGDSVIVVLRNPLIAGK

| Target | lysine labeling ratio R10:1 |
| --- | --- |
| FLNB (lysine site: K1005) (UniProt O75369) | 4.49 |
| CACYBP (lysine site: K220) (UniProt Q9HB71) | 1.74 (active) |
| RTN4 (lysine site: K1104) (UniProt Q9NQC3) | 1.32 (active) |
| LRP1 (lysine site: K2653) (UniProt Q07954) | 1.54 (active) |
| UniProt P61160 (lysine site: K381) | 2.7 |
| EPCAM (lysine site: K155) (UniProt P16422) | 2.33 |
| CALD1 (lysine site: K119) (UniProt Q05682) | 2.67 |
| IMPDH2 (lysine site: K511) (UniProt P12268) | 3.35 |
| UniProt P23352 (lysine site: K279) | 3.78 |
| UniProt P55072 (lysine site: K148) | 5.57 |
| MYH9 (lysine site: K910) (UniProt P35579) | 4.64 |
| SPTBN1 (lysine site: K714) (UniProt Q01082) | 2.12 |
| LMO7 (lysine site: K1264) (UniProt Q8WWI1) | 4.64 |
| GPI (lysine site: K34) (UniProt P06744) | 2.53 |
| UniProt P62316 (lysine site: K118) | 6.15 |
| MYH9 (lysine site: K1389) (UniProt P35579) | 2.38 |
| ECE1 (lysine site: K747) (UniProt P42892) | 4.05 |
| ITGB1 (lysine site: K202) (UniProt P05556) | 4.2 |
| EZR (lysine site: K400) (UniProt P15311) | 6.03 |
| L1CAM (lysine site: K119) (UniProt P32004) | 3.56 |
| UniProt Q14696 (lysine site: K222) | 3.35 |
| ITGB1 (lysine site: K105) (UniProt P05556) | 6.92 |
| GNG12 (lysine site: K34) (UniProt Q9UBI6) | 2.84 |
